PubChem BioAssay (Tox21)
Several values for one entry are separate records, joined by “and”; a condition that tells them apart may be missing. Identical values can stand only once. Inconclusive results are not listed. A structure can be active in one record and inactive in another. Activity calls are given as the source filed them. Calls follow the shape of the dose curve; as a rule, active = well fitted inhibition curve with a large enough effect in the signal ratio in the repeat runs (not every such curve was filed as active); inconclusive = weak or mixed curves, or effect the other way; inactive = no such curve, though single readings can be large or run the other way; the % refers to the signal ratio.

biological target: Bile acid receptor (Homo sapiens) (UniProt Q96RI1); experiment: qHTS assay to identify small molecule antagonists of the farnesoid-X-receptor (FXR) signaling pathway (AID 743217); details: HEK293T FXR-UAS-bla, beta-lactamase ratio, CDCA-stimulated, 16 h; series mostly up to 62.6 µM; activity change, negative = inhibition: at the top concentration
Sequence (Q96RI1 whole entry, looked up): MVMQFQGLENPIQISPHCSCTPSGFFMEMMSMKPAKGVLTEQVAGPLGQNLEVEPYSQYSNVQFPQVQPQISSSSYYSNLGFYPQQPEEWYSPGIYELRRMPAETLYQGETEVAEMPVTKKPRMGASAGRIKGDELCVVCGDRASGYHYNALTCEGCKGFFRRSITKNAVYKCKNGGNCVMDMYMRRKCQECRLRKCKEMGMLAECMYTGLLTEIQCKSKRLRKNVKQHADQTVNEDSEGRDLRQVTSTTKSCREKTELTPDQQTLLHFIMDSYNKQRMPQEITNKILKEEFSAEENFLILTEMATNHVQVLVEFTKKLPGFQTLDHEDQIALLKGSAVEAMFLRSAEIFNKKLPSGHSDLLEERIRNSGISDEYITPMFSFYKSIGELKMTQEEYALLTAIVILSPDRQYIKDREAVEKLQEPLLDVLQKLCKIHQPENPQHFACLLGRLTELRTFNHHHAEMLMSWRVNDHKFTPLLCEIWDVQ
Source text: U.S. Tox21 Program National Center for Advancing Translational Sciences [NCATS] NIH Chemical Genomics Center [NCGC] U.S. Environmental Protection Agency [EPA] National Institutes of Environmental Health Sciences [NIEHS] National Toxicology Program [NTP] U.S. Food and Drug Administration [FDA] Tox21 Assay Overview: The farnesoid-X-receptor (FXR), a nuclear hormone receptor, is highly expressed in liver, intestine, kidney and adrenal cortex. Natural ligands of FXR are the bile acids (Cholic acid, Chenodeoxy cholic acid etc). FXR is an important regulator of diverse metabolic pathways, including the bile acid homeostasis, lipid and glucose metabolisms. FXR regulates the expression of target genes by binding either as a monomer or as a heterodimer with the retinoid X receptor (RXR). Numerous studies have reported that FXR exerts protective function during cholestasis, diabetes, liver regeneration, and cancer. To identify compounds that inhibit FXR signaling, GeneBLAzer FXR-UAS-bla HEK 293T cell line (Invitrogen, Carlsbad, CA) containing a beta-lactamase reporter gene under the control of a UAS response element was used to screen the Tox21 10K compound library.
Tox21 Assay Protocol Summary: FXR-bla cells were dispensed at 5000 cells/5uL/well in 1536-well black wall/clear bottom plates using a Multidrop Combi (Thermo Fisher Scientific, Waltham, MA) dispenser. After the assay plates were incubated at 37C and 5% CO2 for 5 h, 23 nL of compounds dissolved in DMSO, positive controls or DMSO only was transferred to the assay plate by a Pintool station (Kalypsys, San Diego, CA), followed by addition of 1 uL Chenodeoxycholic acid (50 uM, final concentration in the wells). The assay plates were incubated at 37C for 16 h. After 1 uL of LiveBLAzerTM B/G FRET substrate was added using a Bioraptr Flying Reagent Dispenser (FRD) workstation (Beckman Coulter, Indianapolis, IN), the plates were incubated at room temperature for 2 h, and fluorescence intensity was measured by an Envision plate reader (PerkinElmer, Shelton, CT).
% is scaled to controls: 0 for no effect and ±100 for the full control effect; potency is read from the fitted curve at half-maximal effect.

With Cc1scc2c1N(C(=O)CN1CCN(C)CC1)c1ccccc1NC2=O as the compound, how does the “activity change, negative = inhibition” value read?
The value was 4.3% (inactive).

With NCCCCCC(=O)O as the compound, how does the “activity change, negative = inhibition” value read?
Its value is 7.68% (inactive).

O=C(O)c1cccc(C(=O)O)c1 was tested. Which “activity change, negative = inhibition” value did it give?
The value was 6.94% [at 81.1 µM] (inactive).

Which “activity change, negative = inhibition” value does the source give for COc1ccc(Cc2cnc(N)nc2N)cc1OC here?
The value was 8.71% (inactive).

CC(=O)OCC1=C(C(=O)O)N2C(=O)[C@@H](NC(=O)Cc3cccs3)[C@H]2SC1 was tested. Which “activity change, negative = inhibition” value did it give?
The value was 9.21% (inactive).

Which “activity change, negative = inhibition” value does the source give for N[C@@H]1CONC1=O here?
The value was 9.42% (inactive).

With CCCCN(CCO)CCCC as the compound, how does the “activity change, negative = inhibition” value read?
The value was 1.97% [at 81.1 µM] (inactive).

Which Potency does the source give for CC(=O)N[C@@H](CS)C(=O)O here?
Its Potency is “inactive”.

For Cc1ccnc2c1NC(=O)c1cccnc1N2C1CC1, which Potency is on record?
The Potency was “inactive”.

For OCCN1CCNCC1, which “activity change, negative = inhibition” value is on record?
Its value is 0.0125% (inactive).

How did the Potency turn out when COc1ccc(COC(C)=O)cc1 was run?
The Potency was “inactive”.

How did the Potency turn out when Cc1cc(OCCOCC[N+](C)(C)Cc2ccccc2)ccc1C(C)(C)CC(C)(C)C was run?
The Potency was 54.6 µM (active).

For Nc1ccc(O)cc1, which “activity change, negative = inhibition” value is on record?
Its value is 0.389% (inactive).

For CCOc1ccccc1C(N)=O, which Potency is on record?
Its Potency is “inactive”.

OCC(CO)N[C@H]1C[C@](O)(CO)[C@@H](O)[C@H](O)[C@H]1O was tested. Which “activity change, negative = inhibition” value did it give?
Its value is 3.27% (inactive).

CC(C)(C)NCC(O)COc1ccccc1OCC1CCCO1 (stereo not given) was tested. Which “activity change, negative = inhibition” value did it give?
The value was -3.67% (inactive).

How did the Potency turn out when CC(=O)OCCOCCOCCOC(C)=O was run?
Its Potency is “inactive”.

How did the “activity change, negative = inhibition” value turn out when CN1C(=O)c2ccc([N+](=O)[O-])cc2C1=O was run?
Its value is 2.77% (inactive).

How did the “activity change, negative = inhibition” value turn out when CCN(CC)CCOc1ccc(/C(=C(\Cl)c2ccccc2)c2ccccc2)cc1 was run?
Its value is -23.8% (inactive).

CCC[C@H](N[C@@H](C)C(=O)N1[C@H](C(=O)O)C[C@@H]2CCCC[C@@H]21)C(=O)OCC was tested. Which “activity change, negative = inhibition” value did it give?
The value was -8.8% (inactive).

How did the “activity change, negative = inhibition” value turn out when CNC1(C)C2CCC(C2)C1(C)C (stereo not given) was run?
Its value is -0.936% (inactive).

Cc1cccc(O)c1C was tested. Which Potency did it give?
Its Potency is “inactive”.

For c1cnc2cc3c(cc2n1)C1CNCC3C1, which “activity change, negative = inhibition” value is on record?
Its value is -0.412% (inactive).

CCC(=O)/C=C/C1C(C)=CCCC1(C)C (stereo not given) was tested. Which Potency did it give?
The Potency was “inactive”.

With Cc1cccc([N+](=O)[O-])c1C(=O)O as the compound, how does the “activity change, negative = inhibition” value read?
The value was -9.21% (inactive).

How did the Potency turn out when CCCCCCC(O)CCCCCCCCCCC(=O)O (stereo not given) was run?
The Potency was “inactive and 34.7 µM (active)”.

CCc1cc(C(C)(C)C)c(O)c(C(C)(C)C)c1 was tested. Which “activity change, negative = inhibition” value did it give?
Its value is -13.1% (inactive).

For Cc1ccc(S(=O)(=O)Oc2ccc(N=Nc3ccc(-c4ccc(N=Nc5c(O)ccc6cc(S(=O)(=O)O)cc(S(=O)(=O)O)c56)c(C)c4)cc3C)cc2)cc1, which “activity change, negative = inhibition” value is on record?
The value was -2.95% (inactive).

How did the Potency turn out when CCCCCCCCCCCCc1ccccc1O was run?
Its Potency is 49 µM (active).

How did the Potency turn out when c1ccc2cc3c(ccc4ccccc43)cc2c1 was run?
Its Potency is “inactive”.

How did the “activity change, negative = inhibition” value turn out when CC(C)C(=O)c1c(C(C)C)nn2ccccc12 was run?
Its value is 1.15% (inactive).

Which Potency does the source give for NC(N)=Nc1nc(CSCC/C(N)=N/S(N)(=O)=O)cs1 here?
Its Potency is “inactive”.

Nc1nc2ccccc2[nH]1 was tested. Which Potency did it give?
The Potency was “inactive”.

How did the “activity change, negative = inhibition” value turn out when CC(=O)O[C@]1(C(C)=O)CC[C@H]2[C@@H]3C[C@H](C)C4=CC(=O)CC[C@]4(C)[C@H]3CC[C@@]21C was run?
The value was -9.76% (inactive).

For C=C(C)C1CC=C(C)C(OC(C)=O)C1 (stereo not given), which Potency is on record?
The Potency was “inactive”.

Which “activity change, negative = inhibition” value does the source give for COC(c1ccccc1)(c1ccccc1)[C@H](Oc1nc(C)cc(C)n1)C(=O)O here?
Its value is 2.35% (inactive).

For O=S(=O)(O)c1ccc2nc(-c3ccccc3)[nH]c2c1, which Potency is on record?
The Potency was “inactive”.

For C=CC(=O)OCCCCCCOC(=O)C=C, which “activity change, negative = inhibition” value is on record?
Its value is -23.3% (inactive).

With O=C(OCc1ccccc1)c1ccc(O)cc1 as the compound, how does the “activity change, negative = inhibition” value read?
The value was 1.34% (inactive).

With CN(C)c1ccc2nc3ccc(=[N+](C)C)cc-3sc2c1 as the compound, how does the Potency read?
The Potency was 8.37 µM (active) and 21.9 µM (active) and 8.41 µM (active).
